An excerpt weighted towards active compounds, which were near 19% of everything screened.
HT1080-NT tox: kills 2HG-producing HT-1080-NT fibrosarcoma cells | HT-1080-NT fibrosarcoma viability, CellTiter-Glo ATP luminescence, 48 h | Potency, µM (top dose mostly 46.1 µM), for the others: at the highest dose activity, negative = less viability, most hits filed as cytotoxic | hit rate 1.6% among 360,000 | AID 686970;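 also: NT is the 2HG producing partner of a matched IDH1 knockdown line; potency is read from the fitted curve at half-maximal effect; 0% = DMSO-treated cells and -100% = media-only wells without cells; nearly all actives have a fitted effect of over 55% in size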
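Viability of the 2HG-overproducing fibrosarcoma line after 48 hours of compound exposure at 37 degrees C was determined by luminescence with CellTiter-Glo, and concentration-effect curves were then fitted and categorized.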
DT40 TDP1 CPT: DT40-hTDP1 cell growth loss with CPT. chicken DT40 Tdp1-/-;hTDP1 cells + 20 nM CPT, ATP luminescence, 48 h. Potency, µM (highest dose often 46.2 µM), inactives show at the highest dose activity change, negative = growth inhibition, usual class: inhibitors. hit rate 12% among 420,000. AID 686979; also: potency is read from the fitted curve at half-maximal effect; nearly all actives have a fitted effect of over 55% in size
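Cell growth measured by CellTiter-Glo luminescence after a minimum 48 h, 37 C compound exposure with 20 nM CPT in Tdp1-knockout DT40 cells stably expressing hTDP1, seeded 400/well; qHTS titration format.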
DT40 TDP1 no CPT: qHTS for Inhibitors of human tyrosyl-DNA phosphodiesterase 1 (TDP1): qHTS in cells in absence of CPT; DT40 Tdp1-/- hTDP1 cells, no CPT, ATP luminescence, 48 h; Potency, µM (titrated, usually from 46.2 µM), for inactives: top-dose activity change, negative = growth inhibition, most hits filed as inhibitors; hit rate 15% among 420,000; AID 686978, 2013; also: potency is read from the fitted curve at half-maximal effect; nearly all actives have a fitted effect of over 55% in size
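Seeded 400 DT40-hTDP1 cells/well (vehicle DMSO, no 20 nM CPT); pinned compounds; ≥48 hr at 37 °C; CellTiter-Glo luminescence as viability measure.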
IL1B secr inh: blocks inflammasome-driven IL-1 beta release. THP-1 LPS/ATP IL-1B secretion, AlphaLISA, 16 h; active compounds read low. hit rate 4.7% among 360,000. activity change, % at 57.5 µM. AID 743279; in the data active = activity change below about -50%; inconclusive = mostly about -30% to -49%
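THP-1 cells pretreated 1 hr with compounds (up to 57.5 uM final), then stimulated with LPS (250 ng/mL final) plus ATP (1.25 mM final); secreted IL-1B measured by AlphaLISA after 16 hr, decreased signal indicating inhibition.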
HT1080 IDH1KD tx: toxicity to HT-1080 IDH1 knockdown cells (counter line); AID 686971; HT-1080 IDH1 knockdown viability, ATP luminescence, 48 h; Potency, µM (highest dose often 46.1 µM), without a hit: at the top dose activity, negative = toxicity, usual class: cytotoxic; hit rate 2% among 360,000;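 also: potency is read from the fitted curve at half-maximal effect; 0% = DMSO wells and -100% = cell-free medium wells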
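Assay cells: HT-1080 with IDH1 knockdown, 750 per well, RPMI/5% FBS. Exposure: 48 h at 37 °C following 2 h pre-incubation. Read: CellTiter-Glo luminescence; fitted concentration-response, curve class assigned.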
* marks the source's active call; other numbers are inactive results; ? = inconclusive; nt = not tested or not shown; ! = not confirmed by another sample. Unless noted, calls follow the shape of the dose curve; as a rule, active = well fitted curve in the direction sought with a large enough effect; inconclusive = small, poorly fitted or top-dose-only effect, or another doubt; inactive = no such curve, though single readings can be large; an effect the other way counts as inactive or inconclusive. Unless noted, % is scaled to controls: 0 for no effect and ±100 for the full control effect.

SMILES | HT1080-NT tox | DT40 TDP1 CPT | DT40 TDP1 no CPT | IL1B secr inh | HT1080 IDH1KD tx
CCOC(=O)N1CCC(n2c(SCC(=O)N3CCCC3)nc3ccccc3c2=O)CC1 | -1% | 23µM* | 18µM* | 19 | -9%
Nc1cc(-c2ccncc2)c[nH]c1=O | 27% | ? | 16µM*! | 19 | 4%
COC(=O)C1=C(CN2CCN(C)CC2)NC(=O)NC1c1cc(C)ccc1C (configuration not stated) | 9% | -16% | -13% | -1 | 8%
CO/N=C1\CCCc2c(C(=O)NN)sc(SC)c21 | 16µM* | ? | ? | 36 | 16µM*
Cc1ccc(F)cc1CNC(=O)c1sc2ncnc(NCC3CCCO3)c2c1C (configuration not stated) | nt | 3% | -26% | nt | nt
C=CCOc1cccc(C(=O)N(C)C2CCCN(Cc3ccccc3F)C2)c1 (configuration not stated) | -3% | ? | ? | -8 | -12%
O=C(NCc1ccc(OC(F)(F)F)cc1)c1cccc2c1C(=O)c1ccc(N3CCCCC3)cc1S2(=O)=O | 0% | -6% | -14% | 3 | 3%
O=C(OCc1cn([C@@H]2CN(CC3CCCCC3)[C@@H](c3ccccc3)C[C@H]2O)nn1)c1ccccc1 | -3% | ? | 18µM* | -1 | -10%
N#C/C(=C\N1CCCCC1)S(=O)(=O)c1ccc(Cl)cc1 | -3% | -14% | -24% | 9 | 2%
COC(=O)C1C(=O)C2=C(CC1C)NC(C)=C(C(=O)OCc1ccc(OC)cc1)C2c1ccc(C)o1 (configuration not stated) | -4% | ? | 10µM* | -21 | -18%
COc1ccc(CCNC(=O)c2nnn(CC(=O)Nc3ccccc3)c2N)cc1OC | -17% | -14% | -27% | 225 | -2%
CCCCCCCCCCCCN1C/C(=C\C(=O)OCC)c2ccccc2S1(=O)=O | 1% | 16µM* | 11µM* | 25 | -8%
Cc1cc(C)c(NC(=O)/C(C#N)=C/c2ccc(OCc3ccc(F)cc3)cc2)c(C)c1 | -3% | 2.6µM* | 6.5µM* | -2 | 3%
COc1cc(Cl)c(C)cc1NC(=O)c1ccc(S(C)(=O)=O)cc1 | 3% | -3% | -1% | ? | 12%
O=C(NC(=O)N1CCN(c2ccc([N+](=O)[O-])cn2)CC1)c1ccccc1F | 3% | ? | 9.2µM* | 1 | 5%
CCOc1ccccc1OCCNC1CCCC1 | 0% | -3% | ? | 21 | 6%
FC(F)OC(Cl)C(F)(F)F (configuration not stated) | nt | 9% | -4% | nt | nt
O=C(c1ccc2c(c1)OCO2)C1CCCN(Cc2cn[nH]c2-c2cccc(F)c2)C1 (configuration not stated) | 1% | ? | ? | -92* | -3%
CC(C)(C)c1ccc(CC(=O)N2CCC2(C)C(=O)NCc2cccs2)cc1 (configuration not stated) | -18% | 12µM* | 10µM* | 0 | -2%
CC(C)(O)C#Cc1ccc(N2C(c3ccsc3)=Cc3ccc(F)cc3C2c2c[nH]c3ccc(C#N)cc23)cc1 (configuration not stated) | ? | 5.2µM* | ? | -17 | 23µM*
COC(=O)c1ccc(/C=C/C(=O)OCC(=O)c2ccc[nH]2)cc1 | 1% | 0% | -1% | -1 | 2%
Cc1cccc(/C=N/Nc2cc(N3CCOCC3)nc(N3CCOCC3)n2)c1 | ? | 3.3µM* | 16µM* | -78* | ?
c1ccc2c(c1)ccc1ncccc12 | -7% | -21% | -18% | -2 | 1%
C/C(=N\NC(=O)c1ccc(-c2ccccc2)cc1)c1cccc(N)c1 | -17% | 13% | -9% | 0 | -13%

Assay outcomes from PubChem.
